gsp antag: qHTS for Antagonists of gsp, the Etiologic Mutation Responsible for Fibrous Dysplasia/McCune-Albright Syndrome: qHTS; Potency, µM (series often up to 76.9 µM), inactives show top-dose activity change, negative = inhibition, hits mostly inhibitors; gsp-mutant cells, cAMP HTRF, 30 min; 0.4% of 340,000 active; calls by dose curve; cell line not stated here;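 note: intracellular cAMP measured with PDE inhibitor Ro 20-1724 present during compound exposure; potency is the fitted concentration of half-maximal effect; % is set by controls: 0 for no effect and ±100 for the full control effect; nearly all actives have a fitted effect of over 65% in size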
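HTRF cAMP measurement after 30 min RT detection following 30 min, 37C compound treatment alongside […] (added as 300 uM solution) in G418-selected cells seeded at 2000/well and grown 16–24 h.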
RXFP1 antagonist: qHTS Assay for Antagonists of the Relaxin Receptor RXFP1. Relaxin receptor 1 (Homo sapiens), Q9HBX9. HEK293-RXFP1, relaxin-stimulated cAMP HTRF, 30 min; hits give low values. activity change, negative = inhibition, % at 57.5 µM. 0.59% of 350,000 active. AID 1259400, 2018;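 active = activity change of -60% or lower, but not beyond a set lower limit; inconclusive = change between -60% and -40%, or beyond the set limit; inactive = change above -40%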; note: % is set by controls: 0 for no effect and ±100 for the full control effect
Target sequence (Q9HBX9 whole entry, looked up): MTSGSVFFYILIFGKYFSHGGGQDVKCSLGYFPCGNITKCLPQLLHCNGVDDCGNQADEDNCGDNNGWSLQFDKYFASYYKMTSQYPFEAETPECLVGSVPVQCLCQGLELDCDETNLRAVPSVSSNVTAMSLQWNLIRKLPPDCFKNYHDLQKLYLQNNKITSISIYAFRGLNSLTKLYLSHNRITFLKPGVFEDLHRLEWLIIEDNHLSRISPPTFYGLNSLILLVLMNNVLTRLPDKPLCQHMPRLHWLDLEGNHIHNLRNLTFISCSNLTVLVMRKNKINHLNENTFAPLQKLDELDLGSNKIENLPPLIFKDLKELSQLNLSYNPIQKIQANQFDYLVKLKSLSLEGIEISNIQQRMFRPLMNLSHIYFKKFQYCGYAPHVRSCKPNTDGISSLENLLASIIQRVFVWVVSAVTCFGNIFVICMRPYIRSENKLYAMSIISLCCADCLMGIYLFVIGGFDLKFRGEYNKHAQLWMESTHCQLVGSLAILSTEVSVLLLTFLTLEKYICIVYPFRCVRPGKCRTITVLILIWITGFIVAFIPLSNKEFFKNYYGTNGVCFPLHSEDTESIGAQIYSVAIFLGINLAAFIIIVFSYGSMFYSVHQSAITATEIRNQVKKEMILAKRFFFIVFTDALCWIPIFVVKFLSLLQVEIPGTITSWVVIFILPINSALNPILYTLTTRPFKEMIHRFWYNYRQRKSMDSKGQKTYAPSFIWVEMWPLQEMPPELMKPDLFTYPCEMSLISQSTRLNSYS
gsp agonist: qHTS for Agonist of gsp, the Etiologic Mutation Responsible for Fibrous Dysplasia/McCune-Albright Syndrome: qHTS; AID 624287, 2012; 0.13% of 340,000 active; gsp mutant cells, cAMP HTRF, 30 min; Potency, µM (top dose mostly 76.9 µM), for the others: top-dose activation (cAMP increase), usual class: activators; active = well fitted activation curve with a large enough effect; inconclusive = small, poorly fitted or top-dose-only effect, or another doubt; inactive = no such curve, though single readings can be large or run the other way; cell line not stated here;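 note: phosphodiesterase inhibitor Ro 20-1724 added with compounds to block cAMP breakdown; potency is the fitted concentration of half-maximal effect; nearly all actives have a fitted effect of over 60% in size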
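Cells in DMEM/10% FBS with G418 were pretreated with compounds in DMSO plus […] (300 uM stock) for 30 min at 37C. cAMP was measured by HTRF (cAMP-d2 plus anti-cAMP antibody-K) after 30 min at room temperature.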
RXFP1 ag: qHTS Assay for Agonists of the Relaxin Receptor RXFP1; HEK293T-RXFP1 cAMP TR-FRET, 30 min; response scale: percent of porcine relaxin response, buffer zero; 0.3% of 370,000 active; AID 2676, 2010; Potency, µM (titrated, usually from 57.5 µM), for the others: at the highest dose activation, actives largely listed as activators; active = well fitted activation curve with a large enough effect; inconclusive = small, poorly fitted or top-dose-only effect; note: potency is the fitted concentration of half-maximal effect; % is set by controls: 0 for no effect and ±100 for the full control effect; nearly all actives have a fitted effect of over 60% in size
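Agonist response is measured as cAMP accumulation in an RXFP1-transfected HEK293T line under PDE4 inhibition. Values are scaled between buffer-only and 29 nM porcine relaxin, and EC50s come from standard Hill equation fits.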
pAkt inh: HTS Assay for Inhibitors of Akt Phophorylation: Primary Screen | Neuro2A IGF-stimulated pAkt S473 HTRF, 20 min; hits give low values | activity change, % for hits at 50 µM | 0.32% of 360,000 active | AID 651550, 2012; in the data active = activity change below about -80%; inconclusive = mostly about -51% to -80%; note: % is set by controls: 0 for no effect and ±100 for the full control effect
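Neuro2A cells in DMEM with 0.5% FBS, overnight at 37 deg C, given compound at single 50 µM final, then IGF (6 nM final) for 20 min at 37 deg C. Lysed; phospho-Akt Ser473 by HTRF after 24 h, 665/615 ratio.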
The depositor's hits bear a star; i = inactive; ? = inconclusive; nt = no result shown; + = active, no number; [ ] = dose if it differs, or a comment. Rows were chosen to be rich in hits. Some 1.2% of all compounds tested hit in one or more screens of this group.

SMILES | gsp antag | RXFP1 antagonist | gsp agonist | RXFP1 ag | pAkt inh
CC1C=CCC2C(=O)N(c3cccc(C(=O)N4CCN(c5ccc(F)cc5)CC4)c3)C(=O)C12 (stereo unspecified) | -12% | 6 | 28µM* | 0% | i
Nc1ccc([N+](=O)[O-])c(C(F)(F)F)c1 | nt | 16 | nt | nt | nt
Cc1ccc(Cn2c(CN3CCC(C(=O)NCCc4ccccc4)CC3)cc3ccccc32)cc1 | nt | -20 | nt | 0% | nt
Clc1ccc(CSc2nnc([C@@H]3CCCN3)o2)cc1Cl | 3% | -4 | 9% | 0% | -106%*
CNC[C@H](O)[C@@H](O)[C@H](O)[C@H](O)CO | nt | -3 | nt | nt | nt
COc1ccc(NC(=O)CN(C)C(=O)c2cc(S(=O)(=O)N3CCCCCC3)ccc2OC)cc1 | -2% | -72* | 3%[15.4 µM] | 0% | i
CCOC(=O)N1CCN(Cc2nc3cc(NC(=O)c4ccc([N+](=O)[O-])cc4)ccc3n2C(C)C)CC1 | nt | -2 | nt | 1% | nt
O=c1[nH]c2ccccc2n1CCCN1CCN(C(c2ccccc2)c2ccccc2)CC1 | nt | -75* | nt | 4% | nt
CC(=O)c1cn(CC(=O)Nc2c(C)cccc2C)c2ccccc12 | -19% | 1 | -3% | 1% | i
CCC(=O)Nc1c(-c2ccccc2Cl)c(=O)c2ccccc2n1CC | 8% | -9 | 16µM* | 0% | i
CCn1c(C)cc(/C=C2/NC(=O)N(Cc3ccccc3F)C2=O)c1C | -14% | 1 | ? | 0% | i
CCCOc1cccc(C2/C(=C(/O)c3ccc4c(c3)CC(C)O4)C(=O)C(=O)N2CCN2CCOCC2)c1 (stereo unspecified) | -3% | 17 | ? | 25µM* | i
CC(C)=CCNc1ncnc2c1ncn2[C@@H]1O[C@H](CO)[C@@H](O)[C@H]1O | nt | 15 | nt | nt | nt
O=C(CN1C(=O)C(=O)N(CCC2=CCCCC2)C1=O)c1c[nH]c2ccccc12 | -19% | -66* | 18%[15.4 µM] | nt | i
CC(=O)N1N=C(c2ccccc2)CC1c1ccc(F)cc1 (stereo unspecified) | -1% | 8 | ? | 1% | i
O=C(Nc1ccc(S(=O)(=O)N2CCCCC2)cc1)c1ccncc1 | -5% | 13 | 19% | 2% | i
CC(C(=O)N1CCN(c2ccc(Cl)cc2)CC1)c1ncc(C(F)(F)F)cc1Cl (stereo unspecified) | 35µM* | 7 | -62% | 0% | i
Cc1cc(C)nc(SCc2cc(=O)c(OC(=O)c3ccc(S(=O)(=O)N(C)C)cc3)co2)n1 | -20% | nt | -6% | 1% | i
CCNC(=S)N1CCN(c2nc(-c3ccc(F)cc3)cs2)CC1 | 35µM* | -9 | -16% | 2% | i
CN(Cc1ccc(C(C)(C)C)cc1)Cc1cccc2ccccc12 | nt | -19 | nt | nt | nt
CC1(C)CC2(CC(c3ccccc3F)c3ccc(O)c(O)c3O2)NC(=S)N1 (stereo unspecified) | -5% | -76* | 14%[15.4 µM] | -1% | i
C=C1C(=O)C23C(O)C1CCC2C12CCCC(C)(COC(C)=O)C1C(O)C3(O)OC2 (stereo unspecified) | -5% | -117* | -3% | nt | i
COc1ccc([N+](=O)[O-])cc1N(CC(O)CN1CCCC1)S(=O)(=O)c1ccc(C)cc1 (stereo unspecified) | 4% | -66* | ? | -1% | i
Cc1c(C)c2c(C)nn(-c3ccccc3)c2[nH]c1=O | 5% | 9 | 3% | 1% | -108%*
CCN(CCCNC(=O)c1ccc(Sc2ccc(Cl)cc2)c(NC(C)=O)c1)c1ccccc1 | nt | -21 | nt | 7% | nt
SMILES | gsp antag | RXFP1 antagonist | gsp agonist | RXFP1 ag | pAkt inh
CCc1ccc(OCC(=O)NC2CC(C)(C)NC(C)(C)C2)cc1 | 6% | -4 | 21% | 3% | i
O=C(CCCn1c(=S)[nH]c2cc3c(cc2c1=O)OCO3)NC1CC1 | 16% | -72* | 0% | 4% | i
CCC1=C[C@@H]2CN(C1)Cc1c([nH]c3ccccc13)[C@@](C(=O)OC)(c1cc3c(cc1OC)N(C)[C@H]1[C@@](O)(C(=O)OC)[C@H](OC(C)=O)[C@]4(CC)C=CCN5CC[C@]31[C@@H]54)C2 | nt | -33 | nt | nt | nt
Cc1ccc(CCNC(=O)NCc2noc3ccc(C)cc23)cc1 | nt | -12 | nt | 1% | nt
O=C(CSc1nncs1)Nc1cc(S(=O)(=O)N2CCOCC2)ccc1N1CCCC1 | 9% | 0 | 22µM* | 18% | i
COc1cccc(NC(=O)Cc2ccccc2)c1 | -4% | nt | nt | 1% | i
CCC(C)NC(=O)CSc1c2c(nc3ccccc13)CCCC2 (stereo unspecified) | 3% | -7 | 13µM* | 9% | i
C/C=C(/C(=C/C)c1ccc(OC(C)=O)cc1)c1ccc(OC(C)=O)cc1 | nt | -12 | nt | nt | nt
COc1cccc(C(=O)Nc2ccccc2N2CCN(C(=O)c3ccccc3)CC2)c1 | 25µM* | -8 | 6% | nt | i
COc1cccc(Nc2nc3ccccc3nc2NS(=O)(=O)c2cccs2)c1 | 14µM* | -2 | 13% | 5% | i
Cc1ccc(NC(=O)C2CCN(C(=O)c3cnn(-c4ccccc4)c3-n3cccc3)CC2)cc1 | nt | nt | nt | 0% | nt
Cc1cc(OC(C)C(=O)N(Cc2ccc(N(C)C)cc2)Cc2ccco2)ccc1Cl (stereo unspecified) | nt | -15 | nt | -3% | nt
Cc1snc(SCc2ccc(F)cc2)c1C#N | -5% | -10 | -25% | -3% | i
O=C(CCCCCn1c(=S)[nH]c2ccc(N3CCOCC3)cc2c1=O)NCCc1ccccc1 | ? | ? | -2%[15.4 µM] | 3% | i
CC(C)S(=O)(=O)c1csc(C(=O)Nc2ccc(F)cc2)c1N | + | -6 | -6%[15.4 µM] | 3% | i
Cc1cc(C(=O)N2CCCC(N3CCN(c4cccc(C(F)(F)F)c4)CC3)C2)no1 (stereo unspecified) | 4% | -14 | -40% | 0% | i
COc1ccccc1CNC(=O)c1cc2c(-c3ccc(Cl)cc3)nn(C)c2s1 | nt | -6 | nt | 5% | nt
O=C(CCC1COc2ccccc2O1)N1CCCC1 (stereo unspecified) | 5% | 5 | -10% | 1% | -100%*
COc1ccc(CNC(=O)Cn2cnc3c(=O)n(C)c(=O)n(C)c32)cc1 | 6% | 14 | 18µM* | 18% | i
COc1ccc([C@]23Cc4cc(OC)c(OC)cc4C(O2)c2c(cc(C)oc2=O)O3)cc1 | nt | nt | nt | 1%[11.5 µM] | nt
CC1CCN(C(=S)NC(=O)c2ccc(C(C)(C)C)cc2)CC1 | -4% | -1 | 15% | 1% | i
COC(=O)c1cccnc1-n1c(=O)c2cccnc2n(CC(=O)Nc2ccccc2F)c1=O | nt | 8 | nt | -1% | nt
COc1ccc(C(=O)/C=C2/C(=O)Nc3ccccc32)c(OC)c1 | 4% | -86* | 5%[15.4 µM] | 6% | i
COc1cc(OC)cc(C(=O)NCc2ccc3c(c2)CCN3C(=O)c2ccccc2)c1 | nt | 12 | nt | 3% | nt
COc1ccc2[nH]c3c(=O)n(CCCC(=O)NC4CCCCC4C)c(=S)[nH]c3c2c1 (stereo unspecified) | 10% | -66* | -30%[15.4 µM] | -2% | i
COc1cc(C2OC(=O)c3c2ccc(OC)c3OC)ccc1O (stereo unspecified) | nt | nt | nt | -2% | nt
O=C(CCc1ccccc1Cl)N1CCN(S(=O)(=O)c2ccccc2)CC1 | 10µM* | -2 | -4% | -1% | i

From PubChem BioAssay
